Consider 24 molecules from PubChem BioAssay (NCATS).

Inconclusive results are not listed. Active and inactive are the calls of the source. Calls follow the shape of the dose curve; as a rule, active = well fitted cell-killing curve with a large enough effect; inconclusive = small, poorly fitted or top-dose-only effect, or effect the other way; inactive = no such curve, though single readings can be large or run the other way.
Potency is read from the fitted curve at half-maximal effect.

This assay can be described thus: Quantitative High-Throughput drug screen in 47 multiple myeloma cell lines against the NCATS MIPE library collection: EJM_DSMZ cell viability assay (AID 1918926; also: nearly all actives have a fitted effect of over 30% in size). As to conditions: EJM myeloma cell viability, CellTiter-Glo ATP, 48 h; series mostly up to 45.8 µM; viability, % of control: at the top concentration. From the text:
PI: Beverly A. Mock Ph.D.
Laboratory of Cancer Biology and Genetics,
Center for Cancer Research, National Cancer Institute,
National Institute of Health, Bethesda, Maryland
Drug resistance and disease progression are common in multiple myeloma (MM) patients, underscoring the need for new therapeutic combinations. […] We hypothesized that effective combinations would reduce MYC expression and enhance p16 activity. […] These preclinical data identify potentially useful drug combinations for evaluation in drug-resistant MM and reveal potential mechanisms of combined drug sensitivity.
Described herein is the primary MIPE qHTS used to cherrypick compounds. Validated compounds were then further tested for potential synergistic activiy.
[1] Peat TJ, Gaikwad SM, Dubois W, Gyabaah-Kessie N, Zhang S, Gorjifard S, Phyo Z, Andres M, Hughitt VK, Simpson RM, Miller MA, Girvin AT, Taylor A, Williams D, D'Antonio N, Zhang Y, Rajagopalan A, Flietner E, Wilson K, Zhang X, Shinn P, Klumpp-Thomas C, McKnight C, Itkin Z, Chen L, Kazandijian D, Zhang J, Michalowski AM, Simmons JK, Keats J, Thomas CJ, Mock BA. Drug combinations identified by high-throughput screening promote cell cycle transition and upregulate Smad pathways in myeloma. Cancer Lett. 2023 Aug 1;568:216284. doi: 10.1016/j.canlet.2023.216284. Epub 2023 Jun 24. PMID: 37356470; PMCID: PMC10408729.
SEQUENCE No. (e.g., 1, 2, 3, etc.); […] (e.g., Cells, Incubation, Reagent, etc.); VALUE and DESCRIPTION.
1; Cells; 5 uL; white, solid bottom 1536-well Greiner assay plate.
2; Compounds; 23 nL; Kalypsis pin tool (Wako USA) equipped with a 1536-well pin head to transfer to the assay plates.
3; Incubation; 48 hours; 37C incubation.
4; Reagent;5uL; CellTiter Glo (Promega).
5; Detector; 425V; Luminescence; Viewlux PerkinElmer.
NOTES (numbers refer to Sequence numbers above)
1. The cell-based screening methods employed in this study were like those previously published. Briefly, the corresponding myeloma cell lines were screened in 1,536-well plates with 500 cells, 5-uL per well for inhibition of cell viability (assessed by measuring ATP levels with CellTiterGlo).
2. NCATS MIPE 4.0 library of approved and investigational drugs were added using the Kalypsis pin tool. Wells treated with DMSO only for 100% viability and media only wells for 0% viability were used as controls.
3. The assay plates were covered and incubated for 48 hours in a 37C, 5% CO2 incubator with controlled humidity.
4. After 48 hours, CellTilter-GloTM luminescent substrate mix (Promega) reagent was added to the assay plate and plates we incubated for 5 min at room temperature.
5. Signal was measured as median relative luminescence units on a ViewLux (PerkinElmer) multiplate reader.
[1] Heske CM, Davis MI, Baumgart JT, Wilson K, Gormally MV, Chen L, Zhang X, Ceribelli M, Duveau DY, Guha R, Ferrer M, Arnaldez FI, Ji J, Tran HL, Zhang Y, Mendoza A, Helman LJ, Thomas CJ. Matrix Screen Identifies Synergistic Combination of PARP Inhibitors and Nicotinamide Phosphoribosyltransferase (NAMPT) Inhibitors in Ewing Sarcoma. Clin Cancer Res. 2017 Dec 1;23(23):7301-7311. doi: 10.1158/1078-0432.CCR-17-1121. Epub 2017 Sep 12. PMID: 28899971; PMCID: PMC6636827.
Background: ATP-based viability assays read luminescence as a measure of living cells.
For the molecule `CNC(=O)N1N=C(c2ccc(N)cc2)c2cc3c(cc2CC1C)OCO3` (centres undefined), the Potency is 11.8 µM (active).

As to `COC[C@@H](NC(C)=O)C(=O)NCc1ccccc1`, the “viability, % of control” value is 136% (inactive). For `CC(O)(CS(=O)(=O)c1ccc(F)cc1)C(=O)Nc1ccc(C#N)c(C(F)(F)F)c1` (centres undefined), the Potency was 0.187 µM (active). On the same count and under the same terms, for `Fc1ccc(C(OCCN2CCN(CCCc3ccccc3)CC2)c2ccc(F)cc2)cc1` the value was 13.2 µM (active); for `CNC(=O)c1ccc(N2C(=S)N(c3ccc(C#N)c(C(F)(F)F)c3)C(=O)C23CCC3)cc1F`, 1.48 µM (active). Take `CN(C)[C@@H]1C(=O)C(C(N)=O)=C(O)[C@@]2(O)C(=O)C3=C(O)c4c(O)cccc4[C@@](C)(O)[C@H]3C[C@@H]12`: the “viability, % of control” value was 101% (inactive).

Turning to `CN(C)CCN(C)CCc1ccc(Cl)c(Cl)c1`, the “viability, % of control” value was 114% (inactive).

With `Cc1cc(SCc2sc(-c3ccc(C(F)(F)F)c(F)c3)nc2C)ccc1OCC(=O)O`, the “viability, % of control” value is 118% (inactive).

For the molecule `COC1(CS(=O)c2ccccc2)CCN(CCc2c[nH]c3ccc(F)cc23)CC1` (centres undefined), the “viability, % of control” value is 81.9% (inactive). Still for that read-out and setting: for `CNCC(O)c1ccc(O)cc1` (centres undefined) the value was 94.5% (inactive).

Take `N[C@@H](Cc1ccc(N(CCCl)CCCl)cc1)C(=O)O`: the Potency was 14.8 µM (active). Take `C=C(C)[C@H]1Cc2c(ccc3c2O[C@@H]2COc4cc(OC)c(OC)cc4[C@@H]2C3=O)O1`: the Potency was 4.69 µM (active). `Cc1cccc(C)c1NC(=O)CN1CCCC1=O`: the “viability, % of control” value is 113% (inactive). For the molecule `C[C@@H]1[C@@H](CC(C[C@H]2O[C@@H]3O[C@]4(C)CC[C@@H]5[C@H](C)CC[C@@H]([C@H]2C)[C@@]35OO4)C[S+](=O)([O-])c2ccc(COC(=O)N(C)C)cc2)O[C@@H]2O[C@]3(C)CC[C@H]4[C@H](C)CC[C@@H]1[C@@]24OO3` (some centres undefined), the Potency is 0.187 µM (active). Turning to `O=C(O)C(=O)c1cn(Cc2ccccc2)c2ccc(-c3ccc(OC(F)(F)F)cc3)cc12`, the “viability, % of control” value is 90.9% (inactive). Take `Cn1cc(C2=C(c3cn(C4CCN(Cc5ccccn5)CC4)c4ccccc34)C(=O)NC2=O)c2ccccc21`: the Potency was 11.8 µM (active). Still for that read-out and setting: to `COc1ccc2c(c1OC)CN1CCc3cc4c(cc3C1C2)OCO4` (centres undefined) belongs 20.9 µM (active).

Take `CCCC(C)(COC(N)=O)COC(=O)NC(C)C` (centres undefined): the “viability, % of control” value is 110% (inactive). For `CC1=C2C[C@@H]3[C@@H](CC=C4C[C@@H](O)CC[C@@]43C)[C@@H]2CC[C@]12O[C@H]1C[C@H](C)CN[C@H]1[C@H]2C`, the Potency is 8.33 µM (active). Turning to `NCC1(CC(=O)O)CCCCC1`, the “viability, % of control” value is 111% (inactive). The same measure, in the same setting: for `CN1CCN(C(=O)O[C@H]2c3nccnc3C(=O)N2c2ccc(Cl)cn2)CC1` the value was 105% (inactive); for `O=P1(NCCCl)OCCCN1CCCl` (centres undefined), 69.3% (inactive); for `COc1ccc(C(=O)c2c(C)n(CCN3CCOCC3)c3ccccc23)cc1`, 113% (inactive). On to `C[C@@H]1O[C@@H](O[C@H]2C[C@@H](O)[C@]3(CO)[C@H]4[C@H](O)C[C@]5(C)[C@@H](C6=CC(=O)OC6)CC[C@]5(O)[C@@H]4CC[C@]3(O)C2)[C@H](O)[C@H](O)[C@H]1O`, for which the Potency is 0.0235 µM (active).
